Assay outcomes (PubChem)
RORgamma inh: qHTS for inhibitors of ROR gamma transcriptional activity; Nuclear receptor ROR-gamma (Mus musculus), P51450; Drosophila S2 Gal4-RORgamma UAS-luciferase reporter, 20 h; Potency, µM (doses to about 53.6 µM), most hits filed as inhibitors; 5.4% of 310,000 active; AID 2551, 2010; further: nearly all actives have a fitted effect of over 60% in size
Target sequence (P51450 whole entry, looked up, the tested form may be a part): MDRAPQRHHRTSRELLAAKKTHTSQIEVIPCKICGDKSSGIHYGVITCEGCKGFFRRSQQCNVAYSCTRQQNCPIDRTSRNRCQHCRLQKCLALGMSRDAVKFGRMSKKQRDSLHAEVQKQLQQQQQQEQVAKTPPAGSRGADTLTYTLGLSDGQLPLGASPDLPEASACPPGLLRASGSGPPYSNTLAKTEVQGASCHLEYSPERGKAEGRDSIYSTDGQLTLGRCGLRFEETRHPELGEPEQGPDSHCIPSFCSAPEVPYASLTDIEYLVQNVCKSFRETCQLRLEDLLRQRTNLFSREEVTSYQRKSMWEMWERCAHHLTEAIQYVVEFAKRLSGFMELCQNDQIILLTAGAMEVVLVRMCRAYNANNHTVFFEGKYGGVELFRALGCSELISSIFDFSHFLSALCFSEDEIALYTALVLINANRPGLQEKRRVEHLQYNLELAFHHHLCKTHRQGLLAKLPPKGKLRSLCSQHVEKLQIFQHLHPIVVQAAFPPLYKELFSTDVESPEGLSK
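Compounds are pin-transferred onto Drosophila Schneider cells expressing a copper-inducible Gal4–ROR gamma transactivation domain fusion. After 1 hr, copper sulfate is added to 700 uM final; luciferase is read 20 hr later.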
KinaseGlo FLuc: Counterscreen for Luciferase (Kinase-Glo TM) Inhibition; Luciferin 4-monooxygenase (Photuris pensylvanica), Q27757; Kinase-Glo luciferase, ATP luminescence, 8 min; Potency, µM (top dose mostly 38.3 µM), usual class: inhibitors; 0.28% of 200,000 active; further: nearly all actives have a fitted effect of over 60% in size
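Inhibition of Kinase-Glo luciferase light generation was assessed at 10 uM ATP in pH 7.2 imidazole buffer, with luminescence measured after eight minutes at ambient temperature.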
VP16 counter: VP16 counterscreen qHTS for inhibitors of ROR gamma transcriptional activity | Drosophila S2 Gal4-VP16 UAS-luciferase, luminescence, 20 h | Potency, µM (top dose mostly 53.6 µM), most hits filed as inhibitors | 3.5% of 310,000 active | AID 2546, 2010;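 further: Gal4-VP16 expression switched on by copper sulfate through the metallothionein promoter; nearly all actives have a fitted effect of over 50% in size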
Large screens that a line does not name were inactive. A selection: hits, their analogues and other compounds. The true share with any hit is near 6.2%. The call rests on the fitted dose curve; in most records, active means well fitted curve in the direction sought with a large enough effect; inconclusive means small, poorly fitted or top-dose-only effect, or another doubt; inactive means no such curve, though single readings can be large; an effect the other way counts as inactive or inconclusive.

COc1ccc2oc(C(=O)OCC(=O)N(CCC#N)c3ccccc3)c(C)c2c1	none (no result: KinaseGlo FLuc)
Cc1ccc(NC(=O)c2cccs2)cc1S(=O)(=O)Nc1cccc(Cl)c1	VP16 counter inconclusive
Cc1ccc(N/C=C/C(=O)c2cccs2)cc1	RORgamma inh inconclusive, KinaseGlo FLuc inconclusive, VP16 counter 8.9µM
COc1cccc(NC(=O)[C@H](CC(C)C)NC(=O)N2CCn3c2nc2ccccc23)c1	none (no result: KinaseGlo FLuc)
CCc1cc(C(=O)NNC(=S)NCc2ccccc2)cs1	RORgamma inh 14µM
Cc1ccc(OCC(=O)N/N=C\c2ccc(-c3cccc(C(=O)O)c3)o2)c(C)c1	none
CC(C)C1Cc2c(sc3[nH]c(=S)n(Cc4ccccc4)c(=O)c23)CO1 (stereo not drawn)	RORgamma inh 0.45µM, VP16 counter 0.56µM
O=C(Nc1nc2c(F)cccc2s1)C1CC1	VP16 counter inconclusive (no result: KinaseGlo FLuc)
O=C(NCc1ccccc1Cl)C(=O)NCC1OCCN1S(=O)(=O)c1cccs1 (stereo not drawn)	none
COc1ccc(SCCN2CCN(CCc3ccccc3)CCC2=O)cc1	RORgamma inh 10µM, VP16 counter inconclusive (no result: KinaseGlo FLuc)
Cc1cccc(/N=C/c2c(O)c3ccccc3oc2=O)n1	KinaseGlo FLuc inconclusive
Cc1nc([N+](=O)[O-])c(Br)n1CC(=O)c1ccc2ccccc2c1	RORgamma inh 14.1µM, VP16 counter inconclusive
CCCCCn1c(=O)[nH]c2cc(C(=O)N3CCN(CC)CC3)ccc2c1=O	none
CCOC(=O)CN1C(=O)NC2(CCCc3ccccc32)C1=O (stereo not drawn)	none (no result: KinaseGlo FLuc)
COc1cc(/C=N/O)cc(Br)c1OCc1ccc(Cl)cc1	RORgamma inh 5.6µM, VP16 counter inconclusive
CCOC(=O)N1CCC(N2CCCC(CO)(Cc3cccc(Cl)c3)C2)CC1 (stereo not drawn)	none
CC(C)CC(=O)Nc1ccc(-c2cn3ccsc3n2)cc1	RORgamma inh inconclusive, VP16 counter inconclusive
NC(=O)CSc1nc2ccccc2n1Cc1ccccc1	none
O=C(COC(=O)CCc1nc2ccccc2n1-c1ccccc1)Nc1ccc(N2CCCCC2)cc1	RORgamma inh inconclusive, VP16 counter 6.31µM (no result: KinaseGlo FLuc)
COc1ccc(-n2ncc3c(NCC(C)C)ncnc32)cc1	none
CC(C)C[C@H](NC(=O)[C@H](CCCCN)NC(=O)[C@H](CCCNC(=N)N)NC(=O)[C@H](C)NC(=O)[C@H](CO)NC(=O)[C@H](CCCCN)NC(=O)[C@H](CCCNC(=N)N)NC(=O)[C@H](C)NC(=O)CNC(=O)[C@@H](NC(=O)[C@H](Cc1ccccc1)NC(=O)CNC(=O)CNC(=O)[C@@H](N)Cc1ccccc1)[C@@H](C)O)C(=O)N[C@@H](C)C(=O)N[C@@H](CC(N)=O)C(=O)N[C@@H](CCC(N)=O)C(=O)O	none (no result: KinaseGlo FLuc)
CCOC(=O)c1sc2c(c1C)c(=O)n(CCO)c(=O)n2Cc1ccccc1	none (no result: KinaseGlo FLuc)
O=C(O)c1ccc2cccc(O)c2n1	none (no result: KinaseGlo FLuc)
O=C1CCCC(O)=C1N=Nc1cccc(C(=O)O)c1	none
CCc1ccc(C(=O)C[n+]2cccc3cc(OC)ccc32)cc1	none (no result: KinaseGlo FLuc)
CN(O)/C=C1\C(=O)Nc2ccccc21	none
COc1cccc(C(=O)Nc2nnc(S(=O)(=O)N3CCCC3)s2)c1	none (no result: KinaseGlo FLuc)
CN(C)c1ccc(/C=N/NC(=O)c2sccc2-n2cccc2)cc1	RORgamma inh 11.2µM, VP16 counter inconclusive
CC(C)(C)OC(=O)NCCCC1=CC2=CC(=O)C(C)(O)C(=O)C2=CO1 (stereo not drawn)	none
COCCNc1nc(-c2cccc(NS(C)(=O)=O)c2)nc2ccccc12	none (no result: KinaseGlo FLuc)
O=C(c1ccc(Cn2c(=S)[nH]c3ccc(N4CCOCC4)cc3c2=O)cc1)N1CCN(c2ccc(F)cc2)CC1	RORgamma inh inconclusive (no result: KinaseGlo FLuc)
O=c1c2ccccc2nnn1CSc1nc2ccccc2c(=O)n1CCCO	RORgamma inh 10µM
CC(C)N1C(=S)N(Cc2ccco2)C(=O)C1CC(=O)Nc1ccccc1 (stereo not drawn)	RORgamma inh 17.8µM
CC(=O)Nc1nonc1NC(=O)CSc1ncn[nH]1	none (no result: KinaseGlo FLuc)
Cc1ccc(C(=O)NC(=S)Nc2cc(C(F)(F)F)ccc2Cl)cc1	RORgamma inh 10µM
CN(c1ccc(C(=O)Nc2ccccn2)cc1)S(=O)(=O)c1ccccc1	VP16 counter inconclusive
CC1CCc2nc(NC(=O)C3COc4ccccc4O3)sc2C1 (stereo not drawn)	RORgamma inh inconclusive, VP16 counter 10µM
O=C1NC(=O)C2(CCCc3ccccc32)N1 (stereo not drawn)	none (no result: KinaseGlo FLuc)
O=c1c2ccc(Cl)cc2nc(-c2cccc(C(F)(F)F)c2)n1O	RORgamma inh 7.08µM, VP16 counter 3.55µM
N#Cc1ccc2ccn(CC(=O)NCc3ccccc3)c2c1	RORgamma inh inconclusive
N#C/C(=C(/O)CCl)c1nc2ccccc2[nH]1	RORgamma inh 5µM, VP16 counter 10µM
COc1ccc(NC(=O)c2ccc(Cl)c(NC(=O)c3ccncc3)c2)cc1	none
OCCNc1nc(-c2ccccc2)c2cc(Br)ccc2n1	RORgamma inh inconclusive (no result: KinaseGlo FLuc)
COc1ccc(-c2cc(C(F)(F)F)nc(S(=O)(=O)CCCC(=O)Nc3cccnc3Cl)n2)cc1OC	RORgamma inh 1.58µM, VP16 counter inconclusive
Cc1ccc(C(=O)Nc2ccncc2)c(C)c1	none (no result: KinaseGlo FLuc)
CCc1cc2ccc(C)cc2nc1SCC(=O)Nc1c[nH]c(=O)[nH]c1=O	none
Cc1cc(Br)ccc1-n1[nH]c(C)c(C=Nc2cccc3nsnc23)c1=O	none
